The results in this text go back to PubChem BioAssay (EPA / NIEHS).

Results filed as inconclusive are left out. Active and inactive are the calls of the source. Rule for the calls, unless noted: active = hit-call score of the fitted dose curve at least 0.9, where 1 is the maximum; inconclusive = response in the unintended direction; inactive = score below 0.9.

Experiment [1] addresses Estrogen receptor beta (Homo sapiens) (UniProt Q92731). Kind of experiment: OT_ER_ERbERb_1440: Odyssey Thera (OT) 24-hour HEK293T Protein-Complementation Assay for Estrogen Receptor-beta/-beta Homodimer (AID 2283380).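 Note: scored as signal increase over DMSO baseline for both agonists and antagonists.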 Summed up:
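HEK293T cells stably expressing ER beta LBD (aa 310-547) homodimer fragment-complementation reporter, dosed 24 h. Cells formaldehyde-fixed, Draq5-stained; gain in nuclear (agonist) or nuclear plus cytoplasmic (antagonist) fluorescence versus DMSO read by laser scanning cytometry.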

The target of experiment [2] is Estrogen receptor (Homo sapiens) (UniProt P03372). Nature of the experiment: OT_ERa_GFPERaERE_0480: Odyssey Thera (OT) 8-hour HeLa Transcription Induction Assay for Estrogen Receptor (AID 2283381; active = hit-call score of the fitted dose curve at least 0.9, where 1 is the maximum; inactive = score below 0.9). Summed up: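 Fluorescence microscopy with high-content image analysis measures ERE-driven GFP induction in HeLa cells at 8 h post-dose. Increases fitted against DMSO baseline.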

The target is the same in experiment [3]. Kind of experiment: OT_ERa_GFPERaERE_0120: Odyssey Thera (OT) 2-hour HeLa Transcription Induction Assay for Estrogen Receptor (AID 2283382). The procedure, abridged:
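Fluorescence-microscopy images of the GFP-ERα/ERE reporter, scored by high-content image algorithms, give the readout. HeLa exposure lasted 2 h, and only signal increase over DMSO was fitted.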

Experiment [4] concerns the target Retinoic acid receptor RXR-alpha (Homo sapiens) (UniProt P19793). Kind of experiment: OT_NURR1_NURR1RXRa_0480: Odyssey Thera (OT) 8-hour HEK293T Protein Complementation Assay for Nurr1/retinoid X receptor (RXR) (AID 2283385). Summed up:
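Interaction of Nurr1 with RXRα read as reconstituted reporter fluorescence in a HEK293T fragment-complementation system, 8 h post-treatment; increase over DMSO baseline analysed.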

Experiment [5] has as its target Agonist Androgen Response Element (ARE), AR (gene 367) (UniProt P10275). Nature of the experiment: OT_AR_ARELUC_AG_1440: Odyssey Thera (OT) 24-hour CHO-K1 Luciferase Assay for Agonist Androgen Response Element (ARE) (AID 2283379). The procedure, abridged:
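Gain-of-signal reporter endpoint: cells (CHO-K1, hamster) are treated 24 h, luciferin/ATP reagent added, and luminescence compared with DMSO baseline.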

Experiment [6] concerns the target Bile acid receptor (Homo sapiens) (UniProt Q96RI1). Nature of the experiment: OT_FXR_FXRSRC1_1440: Odyssey Thera (OT) 24-hour HEK293T Protein-Complementation Assay for Farnesoid X receptor/SRC-1 Co-activator (AID 2283384). Summed up: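 Protein-fragment complementation: FXR and SRC-1 fused to reporter fragments that reassemble on interaction, read by fluorescence intensity. Human HEK293T cells measured 24 h post-dose; positive-direction fit versus DMSO.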

For experiment [7] the target is unchanged. Kind of experiment: OT_FXR_FXRSRC1_0480: Odyssey Thera (OT) 8-hour HEK293T Protein-Complementation Assay for Farnesoid X receptor/SRC-1 Co-activator (AID 2283383). The procedure, abridged: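 Binding of FXR to coactivator SRC-1 was read as fluorescence from a reconstituted split reporter in HEK293T cells, 8 h after chemical addition. Only increases in signal versus DMSO were fit.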

Experiment [8] has as its target human Norepinephrine Transporter (NET), SLC6A2 (gene 6530) (UniProt P23975). Kind of experiment: NVS_TR_hNET: NovaScreen (NVS) Transporter Assay for human Norepinephrine Transporter (NET) (AID 2283377).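 For AC50: displacement of radioligand from human NET seen as loss of scintillation signal.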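 Note: cell-free membrane protein extracted from CHO cells expressing human NET.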 The procedure, abridged:
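CHO cell extracts expressing the transporter; tritiated or iodinated tracer displaced competitively; filtration plus scintillation readout at 1 h. Single-point duplicates at 25 uM, concentration series for follow-up; activity = signal drop relative to DMSO.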

human Norepinephrine Transporter (NET), SLC6A2 (gene 6530), sequence (P23975 whole entry, looked up): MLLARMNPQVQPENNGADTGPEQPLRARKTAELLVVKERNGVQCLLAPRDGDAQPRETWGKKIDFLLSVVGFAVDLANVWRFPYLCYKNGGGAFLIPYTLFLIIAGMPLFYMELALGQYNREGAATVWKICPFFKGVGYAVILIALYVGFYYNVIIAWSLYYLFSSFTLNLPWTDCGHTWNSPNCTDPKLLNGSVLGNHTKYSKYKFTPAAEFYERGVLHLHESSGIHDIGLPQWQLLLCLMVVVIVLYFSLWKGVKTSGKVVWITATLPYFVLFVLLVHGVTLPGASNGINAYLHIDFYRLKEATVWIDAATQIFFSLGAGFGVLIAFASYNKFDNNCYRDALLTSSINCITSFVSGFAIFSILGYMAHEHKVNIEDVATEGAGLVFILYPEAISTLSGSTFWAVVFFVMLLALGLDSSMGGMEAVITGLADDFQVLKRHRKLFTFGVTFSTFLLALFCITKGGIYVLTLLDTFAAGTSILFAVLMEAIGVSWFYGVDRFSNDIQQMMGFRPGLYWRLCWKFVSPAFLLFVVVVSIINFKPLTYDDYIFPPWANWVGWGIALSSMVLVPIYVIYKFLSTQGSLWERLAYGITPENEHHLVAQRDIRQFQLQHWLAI
Estrogen receptor (Homo sapiens), sequence (P03372 whole entry, looked up): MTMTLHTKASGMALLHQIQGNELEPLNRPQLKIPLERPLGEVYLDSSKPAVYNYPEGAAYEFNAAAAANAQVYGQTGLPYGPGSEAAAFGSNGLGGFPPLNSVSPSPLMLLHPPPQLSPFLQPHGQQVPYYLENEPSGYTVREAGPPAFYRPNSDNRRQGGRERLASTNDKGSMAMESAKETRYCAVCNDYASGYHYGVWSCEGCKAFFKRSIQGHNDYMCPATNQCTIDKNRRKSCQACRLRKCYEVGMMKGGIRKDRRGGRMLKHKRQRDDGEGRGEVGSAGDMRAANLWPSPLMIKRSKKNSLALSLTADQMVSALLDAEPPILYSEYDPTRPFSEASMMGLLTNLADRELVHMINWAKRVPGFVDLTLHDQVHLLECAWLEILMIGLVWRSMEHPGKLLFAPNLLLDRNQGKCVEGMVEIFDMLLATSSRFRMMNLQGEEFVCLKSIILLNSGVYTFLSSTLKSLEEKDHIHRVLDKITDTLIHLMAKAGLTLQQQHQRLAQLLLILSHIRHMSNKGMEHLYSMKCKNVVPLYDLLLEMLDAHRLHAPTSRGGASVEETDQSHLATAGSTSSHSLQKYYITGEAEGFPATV
Retinoic acid receptor RXR-alpha (Homo sapiens), sequence (P19793 whole entry, looked up, the tested form may be a part): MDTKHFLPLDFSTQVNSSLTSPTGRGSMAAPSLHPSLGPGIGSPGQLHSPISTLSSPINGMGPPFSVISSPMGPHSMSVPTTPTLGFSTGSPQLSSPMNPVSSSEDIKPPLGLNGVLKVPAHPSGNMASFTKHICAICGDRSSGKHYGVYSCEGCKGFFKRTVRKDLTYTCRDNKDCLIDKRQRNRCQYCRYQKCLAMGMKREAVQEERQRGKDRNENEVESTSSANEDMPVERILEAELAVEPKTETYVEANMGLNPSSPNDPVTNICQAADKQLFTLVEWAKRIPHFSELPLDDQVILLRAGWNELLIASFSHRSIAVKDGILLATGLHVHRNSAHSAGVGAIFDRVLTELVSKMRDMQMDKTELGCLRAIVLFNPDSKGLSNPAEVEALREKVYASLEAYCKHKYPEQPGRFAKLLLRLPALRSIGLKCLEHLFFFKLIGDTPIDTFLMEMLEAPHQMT
Bile acid receptor (Homo sapiens), sequence (Q96RI1 whole entry, looked up, the tested form may be a part): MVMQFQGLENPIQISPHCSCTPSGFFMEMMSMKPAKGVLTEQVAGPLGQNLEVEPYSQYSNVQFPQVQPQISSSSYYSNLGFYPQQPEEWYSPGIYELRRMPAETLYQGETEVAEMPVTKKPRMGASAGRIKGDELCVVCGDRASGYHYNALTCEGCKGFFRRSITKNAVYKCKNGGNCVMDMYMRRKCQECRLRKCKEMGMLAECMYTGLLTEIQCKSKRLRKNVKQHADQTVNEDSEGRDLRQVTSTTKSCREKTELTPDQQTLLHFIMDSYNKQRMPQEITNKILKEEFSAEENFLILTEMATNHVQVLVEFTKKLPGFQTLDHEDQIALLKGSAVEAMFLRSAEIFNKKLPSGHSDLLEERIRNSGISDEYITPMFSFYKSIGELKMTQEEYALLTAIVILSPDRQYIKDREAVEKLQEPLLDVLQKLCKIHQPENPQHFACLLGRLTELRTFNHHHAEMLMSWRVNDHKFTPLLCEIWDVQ
Agonist Androgen Response Element (ARE), AR (gene 367), sequence (P10275 whole entry, looked up): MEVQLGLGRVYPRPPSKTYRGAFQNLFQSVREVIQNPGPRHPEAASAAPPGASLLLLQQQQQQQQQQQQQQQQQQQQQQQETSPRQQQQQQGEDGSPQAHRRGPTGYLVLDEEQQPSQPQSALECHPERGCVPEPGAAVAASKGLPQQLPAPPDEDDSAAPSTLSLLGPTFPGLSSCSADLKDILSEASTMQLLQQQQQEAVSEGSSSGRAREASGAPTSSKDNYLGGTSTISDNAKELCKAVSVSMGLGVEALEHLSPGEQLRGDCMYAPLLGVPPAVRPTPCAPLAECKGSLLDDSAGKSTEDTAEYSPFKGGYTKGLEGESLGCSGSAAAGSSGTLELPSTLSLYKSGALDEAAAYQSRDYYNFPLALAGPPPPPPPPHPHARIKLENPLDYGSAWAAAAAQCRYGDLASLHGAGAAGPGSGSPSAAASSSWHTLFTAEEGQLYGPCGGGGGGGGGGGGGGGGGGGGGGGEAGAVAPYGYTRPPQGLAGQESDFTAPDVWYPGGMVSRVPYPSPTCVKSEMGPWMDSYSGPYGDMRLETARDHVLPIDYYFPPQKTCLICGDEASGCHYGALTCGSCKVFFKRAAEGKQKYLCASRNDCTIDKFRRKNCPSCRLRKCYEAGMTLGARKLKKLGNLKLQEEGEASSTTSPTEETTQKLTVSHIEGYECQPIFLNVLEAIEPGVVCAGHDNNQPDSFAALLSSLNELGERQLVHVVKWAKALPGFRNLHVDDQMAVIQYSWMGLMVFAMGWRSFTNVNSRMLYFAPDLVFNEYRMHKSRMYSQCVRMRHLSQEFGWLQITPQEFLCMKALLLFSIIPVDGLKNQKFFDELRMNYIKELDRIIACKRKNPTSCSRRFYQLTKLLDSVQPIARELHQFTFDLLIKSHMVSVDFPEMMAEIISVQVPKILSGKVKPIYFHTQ
Estrogen receptor beta (Homo sapiens), sequence (Q92731 whole entry, looked up, the tested form may be a part): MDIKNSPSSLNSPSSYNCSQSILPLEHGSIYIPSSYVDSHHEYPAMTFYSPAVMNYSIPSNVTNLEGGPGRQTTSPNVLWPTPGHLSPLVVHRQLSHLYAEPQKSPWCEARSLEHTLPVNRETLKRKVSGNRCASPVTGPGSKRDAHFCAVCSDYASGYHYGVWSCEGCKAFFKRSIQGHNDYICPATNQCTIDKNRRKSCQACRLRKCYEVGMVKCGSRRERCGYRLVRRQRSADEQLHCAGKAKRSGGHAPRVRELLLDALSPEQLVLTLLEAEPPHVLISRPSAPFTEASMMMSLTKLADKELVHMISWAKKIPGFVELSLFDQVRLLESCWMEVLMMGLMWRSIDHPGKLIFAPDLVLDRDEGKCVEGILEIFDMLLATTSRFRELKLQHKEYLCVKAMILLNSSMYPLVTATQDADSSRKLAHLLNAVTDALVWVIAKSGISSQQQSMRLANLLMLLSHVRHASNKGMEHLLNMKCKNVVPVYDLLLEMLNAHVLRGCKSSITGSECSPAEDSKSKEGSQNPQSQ

With `CC(C)c1cccc(C(C)C)c1O`, the outcome in experiment [1], in experiment [2] and in experiment [3] was inactive.

Take `CCCCCCCCSC(=O)Oc1cc(Cl)nnc1-c1ccccc1`: the result in experiment [2], in experiment [3] and in experiment [4] was inactive.

For `CC(=O)C=C(C)C`, the concentration at half-maximal activity (AC50) is 7.47 µM (active) in experiment [2] and 22.9 µM (active) in experiment [3].

For the compound `ClC(Cl)=C(Cl)C(Cl)=C(Cl)Cl`, the compound was classed as inactive in experiment [3].

In the case of `CC(C)OC(=O)Nc1ccccc1`, the result in experiment [3] and in experiment [4] was inactive.

In the case of `Cl/C=C/Cl`, in experiment [3], the compound was classed as inactive.

`CCC1(c2ccc(N)cc2)CCC(=O)NC1=O` (stereo not given): the result in experiment [5], in experiment [3] and in experiment [6] was inactive.

Regarding `Cl/C=C\C[N+]12CN3CN(CN(C3)C1)C2`, the outcome in experiment [1] and in experiment [3] was inactive.

On to `COP(=O)(OC)OC`, for which the outcome in experiment [5], in experiment [2], in experiment [3], in experiment [7] and in experiment [6] was inactive.

Turning to `N#CN=C(N)N`, the call in experiment [1], in experiment [2], in experiment [3] and in experiment [6] was inactive.

As for `Cc1cc(Cl)ccc1O[C@H](C)C(=O)O`, in experiment [8], the compound was called inactive.

As for `CC(C)(C)c1cc(O)ccc1O`, the half-maximal activity concentration (AC50) was 13.8 µM (active) in experiment [8] and 62.2 µM (active) in experiment [6]. For the same compound, the result in experiment [3] and in experiment [7] was inactive.

Consider `BrCCBr`, for which the outcome in experiment [1], in experiment [2] and in experiment [3] was inactive.

As for `C=CCc1ccc(OC)cc1`, the call in experiment [1] was inactive.

For `COP(=S)(OC)Oc1cc(Cl)c(Cl)cc1Cl`, the compound was classed as inactive in experiment [8].

Regarding `Cc1ccc2ccccc2c1C`, the result in experiment [5], in experiment [1] and in experiment [3] was inactive.

Regarding `c1cc[c]([Hg][c]2ccccc2)cc1`, the outcome in experiment [5], in experiment [1], in experiment [2] and in experiment [3] was inactive. In addition, the AC50 in experiment [7] was 29 µM (active); in experiment [6], 51.6 µM (active); in experiment [4], 29.7 µM (active).

Regarding `O=S(=O)(c1ccc(Cl)cc1)c1ccc(Cl)cc1`, the call in experiment [1], in experiment [2] and in experiment [3] was inactive.

Consider `C=CC(=O)OCCCCCC(C)C`, for which the result in experiment [5], in experiment [1], in experiment [2], in experiment [3], in experiment [7] and in experiment [6] was inactive.

`ClCC(Cl)CCl`: the compound was classed as inactive in experiment [4].

For `C=C(C)C#N`, the compound was called inactive in experiment [1], in experiment [3] and in experiment [7].

As to `O=C1CCCN1`, the outcome in experiment [2], in experiment [3] and in experiment [6] was inactive.

In the case of `NC(=O)O`, the compound was called inactive in experiment [3] and in experiment [4].

In the case of `O=c1[nH]c(=O)[nH]c(=O)[nH]1`, the AC50 in experiment [5] was 17.2 µM (active). Also, in experiment [1], the call was inactive.

Turning to `O=C(Cc1ccccc1)c1ccccc1`, the compound was called inactive in experiment [2], in experiment [3], in experiment [7] and in experiment [6].

On to `OCC(O)CCl` (stereo not given), for which the compound was classed as inactive in experiment [3] and in experiment [4].

`COc1ccc(C=O)cc1OC`: the outcome in experiment [1], in experiment [2] and in experiment [3] was inactive.

Consider `Cc1ccc(N)cc1Cl`, for which the concentration at half-maximal activity (AC50) in experiment [3] was 0.789 µM (active).

Consider `Clc1nc(Cl)nc(Cl)n1`, for which the result in experiment [3] was inactive.

Regarding `COc1ccc(C=O)cc1`, the compound was called inactive in experiment [3].

`CCCCOCCOC(C)=O`: the compound was called inactive in experiment [2], in experiment [3], in experiment [7] and in experiment [6].

Turning to `CNC`, the result in experiment [2] and in experiment [3] was inactive.

On to `CC(=O)c1cc(C(C)(C)C)cc2c1CCC2(C)C`, for which the call in experiment [3] was inactive.

For the compound `Oc1c(I)cc(I)cc1I`, the AC50 in experiment [8] was 25 µM (active).

Turning to `CCOC(=O)Nc1cccc(OC(=O)Nc2ccccc2)c1`, in experiment [8], the concentration at half-maximal activity (AC50) is 3.25 µM (active). Also, the result in experiment [1], in experiment [3] and in experiment [4] was inactive.
